6 compounds from PubChem BioAssay (EPA / NIEHS) can be followed below.

Read-out in assay [1]: Interleukin-8 (IL8), CXCL8 (gene 3576)
The assay can be described thus: BSK_CASM3C_IL8: BioMAP Diversity Plus: CASM3C Assay for Interleukin-8 (IL8) Biomarker Activity (AID 2283042).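 Also: IL-8 protein level quantified by ELISA.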 To be noted: primary human coronary artery smooth muscle cells; actives raise or lower the signal.

Read-out in assay [2]: Human Leukocyte Antigen - DR isotype (HLADR), HLA-DRA (gene 3122)
Briefly: BSK_CASM3C_HLADR: BioMAP Diversity Plus: CASM3C Assay for Human Leukocyte Antigen - DR isotype (HLADR) Biomarker Activity (AID 2283043).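 Also: cell-surface HLA-DR protein level quantified by ELISA.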 Conditions: primary human coronary artery smooth muscle cells; actives raise or lower the signal.

Read-out in assay [3]: Macrophage colony-stimulating factor (MCSF), CSF1 (gene 1435)
Briefly: BSK_CASM3C_MCSF: BioMAP Diversity Plus: CASM3C Assay for Macrophage colony-stimulating factor (MCSF) Biomarker Activity (AID 2283044).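 Also: M-CSF protein amount quantified by ELISA after 24 h exposure.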 To be noted: primary human coronary artery smooth muscle cells; actives raise or lower the signal.

Read-out in assay [4]: Low-density lipoprotein receptor (LDLR), LDLR (gene 3949)
Briefly: BSK_CASM3C_LDLR: BioMAP Diversity Plus: CASM3C Assay for Low-density lipoprotein receptor (LDLR) Biomarker Activity (AID 2283045).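 Also: LDLR protein level on the cell surface quantified by ELISA.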 To be noted: primary human coronary artery smooth muscle cells; actives raise or lower the signal.

Read-out in assay [5]: Monocyte Chemoattractant Protein-1 (MCP1), CCL2 (gene 6347)
The assay can be described thus: BSK_CASM3C_MCP1: BioMAP Diversity Plus: CASM3C Assay for Monocyte Chemoattractant Protein-1 (MCP1) Biomarker Activity (AID 2283046).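 Also: MCP-1 level quantified by ELISA 24 h after dosing.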 Conditions: primary human coronary artery smooth muscle cells; actives raise or lower the signal.

The nature of assay [6]: BSK_CASM3C_Proliferation: Cell Proliferation Assessment in the BioMAP Diversity Plus: CASM3C Assay (AID 2283047).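 Also: sulforhodamine B total protein stain as relative cell number at 560 nm; sub-confluent cells exposed 48 h before staining; fitted both ways against DMSO so gain or loss of cell number.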 Conditions: primary human coronary artery smooth muscle cells.
Read-out in assay [7]: Monokine induced gamma interferon (MIG), CXCL9 (gene 4283)
Briefly: BSK_CASM3C_MIG: BioMAP Diversity Plus: CASM3C Assay for Monokine induced gamma interferon (MIG) Biomarker Activity (AID 2283048).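 Also: MIG protein level measured by ELISA.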 To be noted: primary human coronary artery smooth muscle cells; actives raise or lower the signal.

Read-out in assay [8]: serum amyloid A (SAA), SAA1 (gene 6288)
Briefly: BSK_CASM3C_SAA: BioMAP Diversity Plus: CASM3C Assay for serum amyloid A (SAA) Biomarker Activity (AID 2283049).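 Also: SAA protein level quantified by ELISA.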 To be noted: primary human coronary artery smooth muscle cells; actives raise or lower the signal.

Assay [9] in a line: BSK_CASM3C_SRB: Viability Assessment in the BioMAP Diversity Plus: CASM3C Assay (AID 2283050).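 Also: total protein by SRB staining as cytotoxicity measure in parallel cultures; cells exposed to compound for 24 h.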 To be noted: primary human coronary artery smooth muscle cells.
Read-out in assay [10]: Thrombomodulin, THBD (gene 7056)
Briefly: BSK_CASM3C_Thrombomodulin: BioMAP Diversity Plus: CASM3C Assay for Thrombomodulin Biomarker Activity (AID 2283051).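 Also: thrombomodulin protein level measured by ELISA 24 h after dosing.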 To be noted: primary human coronary artery smooth muscle cells; actives raise or lower the signal.

Read-out in assay [11]: Tissue Factor, F3 (gene 2152)
Briefly: BSK_CASM3C_TissueFactor: BioMAP Diversity Plus: CASM3C Assay for Tissue Factor Biomarker Activity (AID 2283052).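 Also: cell surface tissue factor protein level read by ELISA.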 To be noted: primary human coronary artery smooth muscle cells; actives raise or lower the signal.

Read-out in assay [12]: Interferon-gamma inducible Protein 10 (IP10), CXCL10 (gene 3627)
Briefly: BSK_hDFCGF_IP10: BioMAP Diversity Plus: hDFCGF Assay for Interferon-gamma inducible Protein 10 (IP10) Biomarker Activity (AID 2283053). Conditions: primary human foreskin fibroblasts; actives raise or lower the signal. The essentials: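 ELISA read-out of IP-10 (CXCL10) from primary human skin fibroblasts, 24 h after compound addition. Gain or loss of signal versus DMSO baseline, bidirectional curve fitting.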

Read-out in assay [13]: Urokinase-type plasminogen activator receptor (uPAR), PLAUR (gene 5329)
Briefly: BSK_CASM3C_uPAR: BioMAP Diversity Plus: CASM3C Assay for Urokinase-type plasminogen activator receptor (uPAR) Biomarker Activity (AID 2283054).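 Also: cell-surface uPAR protein level quantified by ELISA.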 To be noted: primary human coronary artery smooth muscle cells; actives raise or lower the signal.

Read-out in assay [14]: Vascular cell adhesion molecule 1 (VCAM1), VCAM1 (gene 7412)
Briefly: BSK_CASM3C_VCAM1: BioMAP Diversity Plus: CASM3C Assay for Vascular cell adhesion molecule 1 (VCAM1) Biomarker Activity (AID 2283055).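 Also: VCAM-1 protein level quantified by ELISA on the cells.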 Conditions: primary human coronary artery smooth muscle cells; actives raise or lower the signal.

Read-out in assay [15]: Collagen III, COL3A1 (gene 1281)
Briefly: BSK_hDFCGF_CollagenIII: BioMAP Diversity Plus: hDFCGF Assay for Collagen III Biomarker Activity (AID 2283056). To be noted: primary human foreskin fibroblasts; actives raise or lower the signal. The essentials: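 ELISA read-out of collagen III from human skin fibroblast cultures sampled 24 h post-dosing. Values were derived by bidirectional fitting relative to the DMSO vehicle control.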

Read-out in assay [16]: Epidermal growth factor receptor (EGFR), EGFR (gene 1956)
Briefly: BSK_hDFCGF_EGFR: BioMAP Diversity Plus: hDFCGF Assay for Epidermal growth factor receptor (EGFR) Biomarker Activity (AID 2283057). To be noted: primary human foreskin fibroblasts; actives raise or lower the signal. The essentials:
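ELISA readout of EGFR on human dermal fibroblasts (primary foreskin cells), 24 h post-dosing; bidirectional curve fit vs DMSO baseline, gain or loss of signal scored.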

Read-out in assay [17]: Interleukin-8 (IL8), CXCL8 (gene 3576)
The assay can be described thus: BSK_hDFCGF_IL8: BioMAP Diversity Plus: hDFCGF Assay for Interleukin-8 (IL8) Biomarker Activity (AID 2283058). Conditions: primary human foreskin fibroblasts; actives raise or lower the signal. Put shortly:
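Cells used are human skin primary fibroblasts. Chemical is added, cultures run 24 h, then IL-8 is quantified by ELISA, and gain or loss versus DMSO control is fitted in both directions.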

Assay [18] in a line: BSK_hDFCGF_SRB: Viability Assessment in the BioMAP Diversity Plus: hDFCGF Assay (AID 2283061).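 Also: cells exposed to compound for 24 h before the read.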 Conditions: primary human foreskin fibroblasts. The essentials:
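Readout is SRB absorbance at 560 nm, reflecting total protein in parallel cultures of human foreskin fibroblasts harvested 24 h after chemical dosing. Activity was fitted bidirectionally relative to DMSO.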

Read-out in assay [19]: Macrophage colony-stimulating factor (MCSF), CSF1 (gene 1435)
The assay can be described thus: BSK_hDFCGF_MCSF: BioMAP Diversity Plus: hDFCGF Assay for Macrophage colony-stimulating factor (MCSF) Biomarker Activity (AID 2283060). Conditions: primary human foreskin fibroblasts; actives raise or lower the signal. Put shortly: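 Primary human foreskin fibroblasts dosed with chemical; 24 h later, M-CSF quantified by ELISA; curves fitted in both directions vs DMSO negative control.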

Assay [20] in a line: BSK_hDFCGF_Proliferation: Cell Proliferation Assessment in the BioMAP Diversity Plus: hDFCGF Assay (AID 2283059).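 Also: curves fitted for both rise and fall of signal versus DMSO baseline.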 To be noted: primary human foreskin fibroblasts. The essentials:
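Primary human foreskin fibroblasts, sub-confluent; […]; 10% TCA fix, 0.1% SRB stain, A560 total protein. Gain/loss fitted bidirectionally vs DMSO control.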

Structures are written as SMILES. The source made the active and inactive calls. The calls were made as follows: active = hit-call score of the fitted dose curve at least 0.9, where 1 is the maximum; inactive = score below 0.9.

The AC50 is the concentration giving half of the maximal activity seen. Take `CCCCCCCCCCCC[N+](C)(C)C`: the AC50 in [1] is 29.1 µM (active); in assay [2], 14 µM (active); in assay [3] it was 16.2 µM (active); in [4] it was 21.2 µM (active); in [5], 27.1 µM (active); in assay [6], 12.9 µM (active). Also, the AC50 in assay [7] is 33.3 µM (active); in assay [8] it was 26 µM (active); in assay [9], 27.6 µM (active); in assay [11], 4.09 µM (active); in [12], 22.2 µM (active); in assay [13], 19.9 µM (active). Besides, the AC50 was 32.9 µM (active) in assay [14], 2.57 µM (active) in assay [15], 29.9 µM (active) in assay [17] and 18.4 µM (active) in assay [18]. Also, the result in assay [10] and in assay [16] was inactive.
For the compound `CCCCCCCC[Si](OCC)(OCC)OCC`, the outcome in assay [1], in [2], in assay [3], in [4], in assay [5] and in assay [7] was inactive. Further, the outcome in assay [8], in assay [9], in assay [10], in [11], in assay [12] and in assay [13] was inactive. Also, the result in assay [16], in assay [17], in assay [19] and in assay [18] was inactive. For the same compound, the results for the AC50 in assay [6] and in assay [15] were 35.4 µM (active) and 20 µM (active), respectively.
For `Cc1oc2c(NC(=O)c3c(Cl)cccc3Cl)cccc2c1C(C)(C)O`, the outcome in assay [1], in assay [2], in assay [3], in assay [5], in [7] and in assay [8] was inactive. For the same compound, the outcome in assay [9], in assay [12], in assay [13], in assay [14] and in [18] was inactive. In addition, the AC50 was 15.6 µM (active) in assay [4]; 20 µM (active) in assay [6]; 26.5 µM (active) in assay [10]; 29.4 µM (active) in [11]; 20 µM (active) in assay [15]; 17.3 µM (active) in assay [16].
Take `O=c1[nH]sc2ccccc12`: the AC50 in assay [1] is 14.6 µM (active); in assay [2], 5.36 µM (active); in assay [3] it was 14.9 µM (active); in [4] it was 12.7 µM (active); in [5] it was 13.1 µM (active); in assay [6], 1.89 µM (active). Besides, the AC50 in [7] was 10.7 µM (active); in assay [8], 20.4 µM (active); in assay [9] it was 17.3 µM (active); in [10], 4.73 µM (active); in assay [11] it was 28 µM (active); in assay [12] it was 4.08 µM (active). Besides, the AC50 in [13] is 11.3 µM (active); in [14] it was 10.7 µM (active); in [15], 20 µM (active); in [17], 20 µM (active); in assay [19], 3.22 µM (active); in [18] it was 7.21 µM (active). In [16], the outcome was inactive.
With `CC(O)CC(C)(C)O` (stereo not drawn), the result in assay [1], in assay [2], in assay [3], in [4], in assay [5] and in assay [6] was inactive. Moreover, the result in [7], in assay [8], in assay [9], in assay [10], in assay [11] and in assay [12] was inactive. For the same compound, the outcome in assay [13], in assay [14], in assay [15], in [16], in [19] and in [18] was inactive. Besides, the AC50 in assay [20] is 14.1 µM (active).
`COc1cc(C(=O)NC2CCN(C)CC2)ccc1Nc1ncc2c(n1)N(C1CCCC1)CC(F)(F)C(=O)N2C`: the AC50 in [1] was 19.2 µM (active); in [2], 9.13 µM (active); in [3] it was 18.6 µM (active); in assay [4] it was 6.15 µM (active); in [5], 25.1 µM (active); in [6], 1.67 µM (active). Also, the AC50 in [7] was 20.8 µM (active); in [8], 31.9 µM (active); in [9], 27.5 µM (active); in assay [11] it was 14.2 µM (active); in assay [12], 11.9 µM (active); in [13] it was 24.2 µM (active). The AC50 in assay [14] is 14.1 µM (active); in [15], 19 µM (active); in assay [18], 16 µM (active). Besides, the outcome in [10] and in assay [16] was inactive.
